# Data as given in doi:10.1101/2024.03.05.583629.
# Biological target: pT7_6His-AlfaTag-HOXD13 (human, UniProt P35453 263-343)
# Assay: PADIT-seq
# Details: dsDNA, one strand shown
# Sequence of pT7_6His-AlfaTag-HOXD13 (P35453 263-343): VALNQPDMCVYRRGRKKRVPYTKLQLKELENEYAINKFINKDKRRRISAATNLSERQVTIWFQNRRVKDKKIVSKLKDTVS
row,Sequence,binding signal [log2FC]
1,CTCGAGGATATCAAGATCTGGCCTCGGCATTTTACGCGGAACCTCTAGCTAGCCGACTCACTATAGGGATAATCGCCCTGAGCAAAGACC,2.16 ± 0.0812
2,CTCGAGGATATCAAGATCTGGCCTCGGCTGGGTAAAAGGAACCTCTAGCTAGCCGACTCACTATAGGGATAATCGCCCTGAGCAAAGACC,-0.514 ± 0.0905
3,CTCGAGGATATCAAGATCTGGCCTCGGCATTTTAACGGGAACCTCTAGCTAGCCGACTCACTATAGGGATAATCGCCCTGAGCAAAGACC,1.87 ± 0.0803
4,CTCGAGGATATCAAGATCTGGCCTCGGCACACTAAAAGGAACCTCTAGCTAGCCGACTCACTATAGGGATAATCGCCCTGAGCAAAGACC,0.427 ± 0.0841
5,CTCGAGGATATCAAGATCTGGCCTCGGCCCTTGGGCGGGAACCTCTAGCTAGCCGACTCACTATAGGGATAATCGCCCTGAGCAAAGACC,-0.886 ± 0.123
6,CTCGAGGATATCAAGATCTGGCCTCGGCGTCTTAAAAGGAACCTCTAGCTAGCCGACTCACTATAGGGATAATCGCCCTGAGCAAAGACC,1.44 ± 0.067
7,CTCGAGGATATCAAGATCTGGCCTCGGCTGATGGGCGGGAACCTCTAGCTAGCCGACTCACTATAGGGATAATCGCCCTGAGCAAAGACC,-0.976 ± 0.109
8,CTCGAGGATATCAAGATCTGGCCTCGGCACCCCACGCGGAACCTCTAGCTAGCCGACTCACTATAGGGATAATCGCCCTGAGCAAAGACC,-1.03 ± 0.136
9,CTCGAGGATATCAAGATCTGGCCTCGGCCATGTAAAAGGAACCTCTAGCTAGCCGACTCACTATAGGGATAATCGCCCTGAGCAAAGACC,1.41 ± 0.0975
10,CTCGAGGATATCAAGATCTGGCCTCGGCCTTTTATCAGGAACCTCTAGCTAGCCGACTCACTATAGGGATAATCGCCCTGAGCAAAGACC,2.19 ± 0.0738
11,CTCGAGGATATCAAGATCTGGCCTCGGCGCGCGAGCGGGAACCTCTAGCTAGCCGACTCACTATAGGGATAATCGCCCTGAGCAAAGACC,-0.654 ± 0.136
12,CTCGAGGATATCAAGATCTGGCCTCGGCTTTTTAACTGGAACCTCTAGCTAGCCGACTCACTATAGGGATAATCGCCCTGAGCAAAGACC,1.56 ± 0.107
13,CTCGAGGATATCAAGATCTGGCCTCGGCGTTTTAGATGGAACCTCTAGCTAGCCGACTCACTATAGGGATAATCGCCCTGAGCAAAGACC,0.145 ± 0.106
14,CTCGAGGATATCAAGATCTGGCCTCGGCGTTTTAGGTGGAACCTCTAGCTAGCCGACTCACTATAGGGATAATCGCCCTGAGCAAAGACC,-0.0193 ± 0.12
15,CTCGAGGATATCAAGATCTGGCCTCGGCGTTTTAGGGGGAACCTCTAGCTAGCCGACTCACTATAGGGATAATCGCCCTGAGCAAAGACC,1.59 ± 0.0927
16,CTCGAGGATATCAAGATCTGGCCTCGGCCGCTCGCGCGGAACCTCTAGCTAGCCGACTCACTATAGGGATAATCGCCCTGAGCAAAGACC,-1.03 ± 0.134
17,CTCGAGGATATCAAGATCTGGCCTCGGCTTTTTATCCGGAACCTCTAGCTAGCCGACTCACTATAGGGATAATCGCCCTGAGCAAAGACC,1.15 ± 0.0852
18,CTCGAGGATATCAAGATCTGGCCTCGGCTCGTTAAAAGGAACCTCTAGCTAGCCGACTCACTATAGGGATAATCGCCCTGAGCAAAGACC,3.05 ± 0.0768
19,CTCGAGGATATCAAGATCTGGCCTCGGCATTTTATTTGGAACCTCTAGCTAGCCGACTCACTATAGGGATAATCGCCCTGAGCAAAGACC,2.85 ± 0.07
20,CTCGAGGATATCAAGATCTGGCCTCGGCTTTTTAAGCGGAACCTCTAGCTAGCCGACTCACTATAGGGATAATCGCCCTGAGCAAAGACC,0.814 ± 0.0936
21,CTCGAGGATATCAAGATCTGGCCTCGGCGTTTTACCCGGAACCTCTAGCTAGCCGACTCACTATAGGGATAATCGCCCTGAGCAAAGACC,-0.0427 ± 0.101
22,CTCGAGGATATCAAGATCTGGCCTCGGCGTTTTAGACGGAACCTCTAGCTAGCCGACTCACTATAGGGATAATCGCCCTGAGCAAAGACC,-0.509 ± 0.117
23,CTCGAGGATATCAAGATCTGGCCTCGGCCTTTTACGTGGAACCTCTAGCTAGCCGACTCACTATAGGGATAATCGCCCTGAGCAAAGACC,2.16 ± 0.0717
24,CTCGAGGATATCAAGATCTGGCCTCGGCAGGCTAAAAGGAACCTCTAGCTAGCCGACTCACTATAGGGATAATCGCCCTGAGCAAAGACC,-0.781 ± 0.0984
25,CTCGAGGATATCAAGATCTGGCCTCGGCCTTTTAAGAGGAACCTCTAGCTAGCCGACTCACTATAGGGATAATCGCCCTGAGCAAAGACC,2.52 ± 0.0827
26,CTCGAGGATATCAAGATCTGGCCTCGGCCATATAAAAGGAACCTCTAGCTAGCCGACTCACTATAGGGATAATCGCCCTGAGCAAAGACC,2.76 ± 0.0974
